According to PMC10812921, “Transcriptional Coactivator BOB1 (OBF1, OCA-B) Modulates the Specificity of DNA Recognition by the POU-Domain Factors OCT1 and OCT2 in a Monomeric Configuration”:

Assays:
POU1 (OCT1 POU domain) = POU1 (OCT1 POU domain) (human, UniProt P14859 260-458); experiment: EMSA-SELEX-seq; no BOB1; 20 mM Tris-HCl pH 7.6, 140 mM NaCl, 10% glycerol, 0.5 mM EDTA, 0.05% Triton X-100, 0.1 mg/mL BSA, 0.1 mg/mL poly(dI-dC), 5 mM DTT, room temperature, 20 min; high values mean tight binding; conditions: protein: recombinant; dsDNA, one strand shown
Chain of POU1 (OCT1 POU domain) (P14859 260-458): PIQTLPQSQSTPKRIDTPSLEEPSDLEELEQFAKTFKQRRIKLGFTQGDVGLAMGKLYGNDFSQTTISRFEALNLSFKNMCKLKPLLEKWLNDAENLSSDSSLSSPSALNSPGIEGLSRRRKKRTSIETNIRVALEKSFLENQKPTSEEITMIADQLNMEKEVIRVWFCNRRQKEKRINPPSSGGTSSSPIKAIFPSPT
Summary of the method: (§1)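 Binding preference means the percentage of sequenced 8-mers matching a motif pattern. Tagged POU-domain proteins (30 ng), expressed in E. coli BL21, purified under denaturing conditions and renatured, were mixed with 300 ng of a PCR-amplified double-stranded random 35-nt library, with or without 28 ng coactivator protein, for 20 min at RT in 20 μL Tris–HCl pH 7.6 binding buffer. Selection was repeated over four rounds of excising complex bands from native 6% PAGE, eluting and PCR amplification, followed by Illumina sequencing.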

POU2 (OCT2 POU domain) = molecular target: T1, POU2 (OCT2 POU domain) (human, UniProt P09086 175-386); experiment: as above; conditions: protein: recombinant; dsDNA, one strand shown
T1 sequence: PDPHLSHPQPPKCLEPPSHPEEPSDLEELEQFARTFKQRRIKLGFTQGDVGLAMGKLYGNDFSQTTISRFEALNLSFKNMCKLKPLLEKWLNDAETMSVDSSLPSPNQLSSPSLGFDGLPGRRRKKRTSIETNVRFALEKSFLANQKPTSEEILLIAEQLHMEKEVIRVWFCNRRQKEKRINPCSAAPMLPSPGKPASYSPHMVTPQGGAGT
Summary of the method: as §1

[1] = molecular target: POU1 (OCT1 POU domain);BOB1 (OBF1, OCA-B) (human;human, UniProt P14859;Q16633 260-458;1-256, |); experiment: EMSA-SELEX-seq; with BOB1 (ternary complex band); 20 mM Tris-HCl pH 7.6, 140 mM NaCl, 10% glycerol, 0.5 mM EDTA, 0.05% Triton X-100, 0.1 mg/mL BSA, 0.1 mg/mL poly(dI-dC), 5 mM DTT, room temperature, 20 min; high values mean tight binding; conditions: protein: recombinant;recombinant; copies: 1;1; dsDNA, one strand shown
Summary of the method: as §1

[2] = molecular target: T2, POU2 (OCT2 POU domain);BOB1 (OBF1, OCA-B) (human;human, UniProt P09086;Q16633 175-386;1-256, |); experiment: as above; conditions: protein: recombinant;recombinant; copies: 1;1; dsDNA, one strand shown
T2 sequence 1: T1 sequence
T2 sequence 2: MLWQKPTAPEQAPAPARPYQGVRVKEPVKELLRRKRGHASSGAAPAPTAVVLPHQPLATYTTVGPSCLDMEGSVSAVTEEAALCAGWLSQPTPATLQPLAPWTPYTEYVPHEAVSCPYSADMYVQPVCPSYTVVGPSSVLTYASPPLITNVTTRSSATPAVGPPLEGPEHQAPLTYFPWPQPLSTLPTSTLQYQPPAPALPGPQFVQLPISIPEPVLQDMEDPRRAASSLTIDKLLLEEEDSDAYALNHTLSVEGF
Summary of the method: as §1

Sequence	binding signal (POU1 (OCT1 POU domain))	binding signal (POU2 (OCT2 POU domain))	binding signal [1]	binding signal [2]
ATTGTAAG	0.0507 % of ANNNNAAN 8-mers	0.0685 % of ANNNNAAN 8-mers	0.0593 % of ANNNNAAN 8-mers	0.0594 % of ANNNNAAN 8-mers
ATCCTAAC	0.0172 % of ANNNNAAN 8-mers	0.0299 % of ANNNNAAN 8-mers	0.023 % of ANNNNAAN 8-mers	0.0355 % of ANNNNAAN 8-mers
ATATTAAC	0.151 % of ANNNNAAN 8-mers	0.189 % of ANNNNAAN 8-mers	0.0667 % of ANNNNAAN 8-mers	0.0751 % of ANNNNAAN 8-mers
ACTTCAAT	0.0256 % of ANNNNAAN 8-mers	0.038 % of ANNNNAAN 8-mers	0.0363 % of ANNNNAAN 8-mers	0.0446 % of ANNNNAAN 8-mers
AGGTCAAC	0.0198 % of ANNNNAAN 8-mers	0.0288 % of ANNNNAAN 8-mers	0.0269 % of ANNNNAAN 8-mers	0.0289 % of ANNNNAAN 8-mers
ACCTGAAT	0.0583 % of ANNNNAAN 8-mers	0.0656 % of ANNNNAAN 8-mers	0.0359 % of ANNNNAAN 8-mers	0.0438 % of ANNNNAAN 8-mers
AAGATAAT	0.138 % of ANNNNAAN 8-mers	0.203 % of ANNNNAAN 8-mers	0.0819 % of ANNNNAAN 8-mers	0.129 % of ANNNNAAN 8-mers
AAATAAAT	0.261 % of ANNNNAAN 8-mers	0.275 % of ANNNNAAN 8-mers	0.232 % of ANNNNAAN 8-mers	0.22 % of ANNNNAAN 8-mers
ATTGTAAA	0.116 % of ANNNNAAN 8-mers	0.106 % of ANNNNAAN 8-mers	0.144 % of ANNNNAAN 8-mers	0.0925 % of ANNNNAAN 8-mers
ACAGTAAA	0.0481 % of ANNNNAAN 8-mers	0.0414 % of ANNNNAAN 8-mers	0.0531 % of ANNNNAAN 8-mers	0.0338 % of ANNNNAAN 8-mers
ACTTCAAG	0.0194 % of ANNNNAAN 8-mers	0.0236 % of ANNNNAAN 8-mers	0.0168 % of ANNNNAAN 8-mers	0.0256 % of ANNNNAAN 8-mers
ACTCGAAT	0.0484 % of ANNNNAAN 8-mers	0.0518 % of ANNNNAAN 8-mers	0.0402 % of ANNNNAAN 8-mers	0.0504 % of ANNNNAAN 8-mers
AAACAAAC	0.066 % of ANNNNAAN 8-mers	0.0506 % of ANNNNAAN 8-mers	0.109 % of ANNNNAAN 8-mers	0.0512 % of ANNNNAAN 8-mers
ATCCGAAA	0.0305 % of ANNNNAAN 8-mers	0.0374 % of ANNNNAAN 8-mers	0.0308 % of ANNNNAAN 8-mers	0.0338 % of ANNNNAAN 8-mers
ATCGTAAT	0.085 % of ANNNNAAN 8-mers	0.108 % of ANNNNAAN 8-mers	0.0679 % of ANNNNAAN 8-mers	0.0768 % of ANNNNAAN 8-mers
ACTTAAAG	0.0328 % of ANNNNAAN 8-mers	0.0437 % of ANNNNAAN 8-mers	0.0328 % of ANNNNAAN 8-mers	0.0462 % of ANNNNAAN 8-mers

Sequence	binding signal (POU1 (OCT1 POU domain))	binding signal (POU2 (OCT2 POU domain))	binding signal [1]	binding signal [2]
ATTTAAAT	2.83 % of ANNNNAAN 8-mers	2.38 % of ANNNNAAN 8-mers	0.709 % of ANNNNAAN 8-mers	0.832 % of ANNNNAAN 8-mers
AGACAAAC	0.0313 % of ANNNNAAN 8-mers	0.0265 % of ANNNNAAN 8-mers	0.0414 % of ANNNNAAN 8-mers	0.0322 % of ANNNNAAN 8-mers
ACGTGAAT	0.0732 % of ANNNNAAN 8-mers	0.107 % of ANNNNAAN 8-mers	0.0558 % of ANNNNAAN 8-mers	0.0784 % of ANNNNAAN 8-mers
ATGAGAAG	0.0709 % of ANNNNAAN 8-mers	0.088 % of ANNNNAAN 8-mers	0.0652 % of ANNNNAAN 8-mers	0.0553 % of ANNNNAAN 8-mers
AGATTAAT	0.147 % of ANNNNAAN 8-mers	0.207 % of ANNNNAAN 8-mers	0.0901 % of ANNNNAAN 8-mers	0.106 % of ANNNNAAN 8-mers
ATGGGAAC	0.0496 % of ANNNNAAN 8-mers	0.0443 % of ANNNNAAN 8-mers	0.0488 % of ANNNNAAN 8-mers	0.0421 % of ANNNNAAN 8-mers
ACGGCAAC	0.0141 % of ANNNNAAN 8-mers	0.0109 % of ANNNNAAN 8-mers	0.0152 % of ANNNNAAN 8-mers	0.0124 % of ANNNNAAN 8-mers
AAGAAAAC	0.0473 % of ANNNNAAN 8-mers	0.0345 % of ANNNNAAN 8-mers	0.0644 % of ANNNNAAN 8-mers	0.0355 % of ANNNNAAN 8-mers
ACTTGAAA	0.0317 % of ANNNNAAN 8-mers	0.042 % of ANNNNAAN 8-mers	0.0433 % of ANNNNAAN 8-mers	0.0371 % of ANNNNAAN 8-mers
AGATTAAG	0.0656 % of ANNNNAAN 8-mers	0.088 % of ANNNNAAN 8-mers	0.0581 % of ANNNNAAN 8-mers	0.0619 % of ANNNNAAN 8-mers
ACTGTAAC	0.0175 % of ANNNNAAN 8-mers	0.0224 % of ANNNNAAN 8-mers	0.0203 % of ANNNNAAN 8-mers	0.0165 % of ANNNNAAN 8-mers
ATGGCAAG	0.0355 % of ANNNNAAN 8-mers	0.0414 % of ANNNNAAN 8-mers	0.0351 % of ANNNNAAN 8-mers	0.0371 % of ANNNNAAN 8-mers
ATATCAAC	0.0481 % of ANNNNAAN 8-mers	0.0449 % of ANNNNAAN 8-mers	0.0367 % of ANNNNAAN 8-mers	0.0471 % of ANNNNAAN 8-mers
ACTGAAAC	0.0164 % of ANNNNAAN 8-mers	0.019 % of ANNNNAAN 8-mers	0.0238 % of ANNNNAAN 8-mers	0.0173 % of ANNNNAAN 8-mers
AACAAAAA	0.0831 % of ANNNNAAN 8-mers	0.0662 % of ANNNNAAN 8-mers	0.121 % of ANNNNAAN 8-mers	0.0726 % of ANNNNAAN 8-mers
